# Bioassay records from PubChem BioAssay.
# Rows were chosen to be rich in hits. Some 5.7% of all compounds tested hit in one or more screens of this group.
# hcDAF12 agonist – activators of H. contortus DAF-12 nuclear receptor; HEK293 hcDAF-12 lit1-tk-luc reporter, luminescence; 0% DMSO, 100% Δ7-dafachronic acid; activation, % at 6.8 µM; actives 1.4% (n = 370,000);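 active = activation above the mean of all tested compounds plus 3 SD, cut at about 5.5% in these data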;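 note: 100% = response to 3 µM Δ7-dafachronic acid high control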
# AHR act – activators of human aryl hydrocarbon receptor | P35869 | AID 2796 | AHR-responsive luciferase reporter cells, luminescence | activation, % at 5 µM | actives 2.5% (n = 320,000); in the data active = activation above about 47%;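 note: 0% = vehicle wells and 100% = reference agonist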
# DAX1 inh-1 – NR0B1 (DAX1) inhibition | HEK293 Gal4-DAX1 luciferase reporter, luminescence | actives 0.99% (n = 340,000) | inhibition, % at 6.75 µM | P51843;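 active = inhibition above the mean over all tested compounds plus 3 SD, cut at about 4.2% in these data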;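 note: 0% = DAX1-transfected cells with DMSO and 100% = empty-vector control cells with DMSO; inhibition shows as a rise in luminescence from relieved DAX1 repression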
# DAX1 inh-2 – inhibitors of DAX1 repression of SF-1 activated StAR promoter; AID 652010; actives 1.1% (n = 370,000); inhibition, % at 6.8 µM; HEK293T StAR-luciferase reporter, SF-1/DAX-1 repression relief;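 active = inhibition above the mean over all tested compounds plus 3 SD, cut at about 3.6% in these data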;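 note: 0% = DAX-1 cells with DMSO and 100% = cells lacking DAX-1 with DMSO; higher inhibition means more luminescence from relief of DAX-1 repression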
# ssDAF12 agonist – activates DAF-12 receptor from parasite S. stercoralis; HEK293 ssDAF-12/GRIP1 lit1-tk-luc reporter, luminescence; % of 3 µM dafachronic acid response; activation, % at 6.8 µM; actives 1% (n = 370,000);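 active = activation above the mean over all tested compounds plus 3 SD, cut at about 0.9% in these data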;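 note: 0% = DMSO-only wells and 100% = 3 µM delta7-dafachronic acid wells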
# hgDAF12 agonist – activates the H. glycines DAF-12 receptor ligand-binding domain. AID 687014. actives 1.8% (n = 370,000). activation, % at 6.8 µM. HEK293 GAL4-hgDAF12 UAS-luciferase reporter, agonist luminescence; normalized to butyrate control;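 active = activation above a cutoff set at the mean of all screened compounds plus 3 SD, cut at about 10% in these data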;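 note: 0% = DMSO wells and 100% = sodium butyrate wells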
# An asterisk follows results filed as active; . = no result shown.
SMILES,hcDAF12 agonist,AHR act,DAX1 inh-1,DAX1 inh-2,ssDAF12 agonist,hgDAF12 agonist
O=C1NC2(CCCCC2)C(=O)N1CC(=O)N1CCc2ccccc21,-1,0,0,0,-1,-2
CCOc1ccc(CN2CCN(Cc3nc4c(s3)CCCC4)CC2CCO)cc1 (stereo not drawn),-2,1,3,0,-1,-2
CC(NC(=O)CNC(=O)c1ccccc1Br)c1cccs1 (stereo not drawn),-1,.,-2,1,-1,4
O=C(CCC(=O)c1cccs1)c1cccs1,4,5,4,3,0,12*
CN(C)/C=N/c1ncnc2c1cnn2-c1ccc(C(F)(F)F)cn1,4,.,1,1,0,11*
CC(=O)Nc1ccc(N=Nc2ccc(O)cc2)cc1,4,11,2,2,0,12*
COc1cc(C(=O)Cc2nc3ccccc3n2C)cc(OC)c1OC,2,28,2,0,0,3
Cc1ccc2nc3c(cc2c1)c(NC(=O)c1ccco1)nn3CC(C)C,-1,28,12*,-1,-2,0
COc1ccc(NC(=O)C(c2cc3ccccc3o2)n2c(=O)c(-c3cc4ccccc4[nH]3)nc3ccccc32)cc1 (stereo not drawn),5.8*,.,.,0,1.3*,3
C[C@@H](CSc1ccccc1)CN1CC[C@H](O)CCC1=O,0,4,2,0,-2,2
COc1ccccc1/C=C/C(=O)c1cc(Br)ccc1OC(=O)c1ccco1,1,74*,-1,-1,0,-1
O=C1NN=COc2ccccc21,5.7*,34,-1,1,0,2
COc1ccc(CCN(C)Cc2nc(Cc3ccc(OC)c(OC)c3)no2)cc1OC,-2,0,1,-1,-2,0
COc1ccc(C(=O)Nc2ccc3[nH]ncc3c2)cc1,3,35,-4,2,1,13*
CNc1nc(N)c([N+](=O)[O-])c(Nc2cccc(Cl)c2)n1,-3,58*,.,0,-1,-1
OC[C@H]1O[C@H](OCc2ccccc2)[C@H](O[C@@H]2OC[C@@H](O)[C@H](O)[C@H]2O)[C@@H](O)[C@@H]1O,-2,0,6.3*,1,-1,3
O=C(O)c1cc(-c2ccc3ccccc3n2)nc2ccccc12,6,12,-1,1,0,6
C#CCOCCOCCOCCNc1nc(N2CCN(C(=O)[C@H](CCC(=O)O)n3cc(C(N)CC(C)C)nn3)CC2)nc(N2CCN(C(=O)[C@H](Cc3ccc(O)cc3)n3cc(C(N)[C@H](C)CC)nn3)CC2)n1 (stereo partly drawn),.,-1,.,.,.,.
C/C(=N\NC(N)=S)c1ccc(-n2ccnc2)cc1,0,113*,0,-1,-1,-3
CC1(C)CC(=O)N(CC(=O)NCc2ccc(F)cc2)c2ccccc2S1(=O)=O,-2,-1,2,0,-1,-1
CC(=O)c1c(C)nc(-c2ccccc2)nc1NC(=O)C(C)C,0,15,1,0,-1,-1
N#C/C(=C/c1ccc(-c2ccccc2[N+](=O)[O-])o1)C(N)=O,0,5,0,0,-1,1
Oc1cccc(C=NNc2ccccn2)c1,-2,.,4,2,0,4
Cc1cc(=O)c2c(C)ccc(C)c2[nH]1,-1,2,1,0,-1,0
CC(=O)c1ccc(NC(=O)COC(=O)C2C3CC4OC(=O)C2C4C3)cc1 (stereo not drawn),0,1,1,0,0,-2
SMILES,hcDAF12 agonist,AHR act,DAX1 inh-1,DAX1 inh-2,ssDAF12 agonist,hgDAF12 agonist
COc1ccc(NC(=O)c2ccccc2[N+](=O)[O-])cc1,-2,2,-2,0,-1,6
COc1ccccc1N=Nc1[nH]c2ccc(C)cc2c1O,6,60*,0,0,0,8
COc1ccc(OC)c(C(=O)Nc2ccc3[nH]ccc3c2)c1,4,50*,1,2,0,12*
O=C(Nc1ccc(F)cc1)c1ccc(=O)[nH]n1,2,6,1,0,-1,3
C(=NOCCc1ccccc1)c1ccccn1,0,.,2,2,0,7
O=C(Nc1ccc(Br)cc1)c1cccnc1N1CCCCC1,3,50*,1,0,-1,3
Clc1ccc(-c2n[nH]c3c2CCCC3)cc1,1,56*,0,1,-1,1
C/C(N)=C(/C#N)C(=O)COC(=O)CCCNC(=O)c1ccc(Cl)cc1,-1,-2,4,0,0,0
CCCCc1ccc(NC(=O)C(C)CC)cc1 (stereo not drawn),0,-2,4.4*,1,-2,5
CCN(CC)S(=O)(=O)c1ccc(NC(=O)COC(=O)c2ccc(-n3nc(C)cc3C)cc2)cc1,-1,0,0,-1,-1,-3
Brc1ccc(-c2cnc(-c3cccs3)o2)cc1,3,66*,2,1,0,5
COC(=O)c1ccc2nc(-c3cccc(Cl)c3)c(Cc3cccc(Cl)c3)n2c1,2,.,.,3,0.9*,3
CCC1CCCCN1CCCNC(=O)c1ccc2nc(N3CCCCC3)sc2c1 (stereo not drawn),5.6*,0,1,2,1,11*
COC(=O)c1nc(-c2ccccc2)oc1N1CCOCC1,-1,16,0,-2,-2,-3
COc1ccc(CCNC(=O)c2cccnc2Cl)cc1OC,2,1,6.3*,1,-1,1
O=S1(=O)CCN2N=C(C3CC3)SC2=N1,-1,3,6.2*,0,-2,0
Nc1nnc(SCc2cn3cc(Cl)ccc3n2)s1,2,10,1,1,0,12*
CC1(C)CC(=O)c2sc(NC(=O)C3COc4ccccc4O3)nc2C1 (stereo not drawn),2,6,2,2,1.6*,7
COc1ccc(NC(=O)Nc2nnc(-c3ccccc3SCc3ccccc3)s2)cc1,0,51*,0,0,-1,2
OCCC1CN(CC#Cc2ccccc2)CCN1Cc1ccccc1F (stereo not drawn),3,2,0,0,1.6*,0
COc1ccc(/C=N/Nc2nc(C)cc(-c3ccccc3)n2)cc1OC,-4,52*,-3,-1,-2,-3
Cc1ccsc1CN(C)Cc1nc(C2CC2)no1,2,0,-1,0,-1,4
COc1cc(OC)cc(C(=O)NCCn2ccc3ccccc32)c1,-3,25,0,1,0,0
